Results published in PubChem BioAssay (Tox21).
Records with an inconclusive call do not appear. Unmarked numbers belong to inactive results. Activity calls are given as the source filed them. Unless noted, calls follow the shape of the dose curve; as a rule, active = well fitted cell-killing curve with a large enough effect in the repeat runs; inconclusive = weak or mixed curves, or effect the other way; inactive = no such curve, though single readings can be large or run the other way.

Assay: qHTS assay to identify small molecule antagonists of the progesterone receptor (PR) signaling pathway - cell viability counter screen (AID 1346798); also: nearly all actives have a fitted effect of over 50% in size
Settings: PR-UAS-bla HEK293T viability, CellTiter-Glo luminescence, 16 h; series mostly up to 42.5 µM; activity change, negative = cytotoxicity: at the top concentration
How it was run: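 Measures cytotoxicity in parallel with the PR antagonist reporter read: HEK293T PR-UAS-bla cells get compound and R5020 for 16 hr, and remaining viable cells are quantified by CellTiter-Glo luminescence.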
% is scaled to controls: 0 for no effect and ±100 for the full control effect.

**Q.** For CN1CCC(=C2c3ccccc3CC(=O)c3sccc32)CC1, which “activity change, negative = cytotoxicity” value is on record?
**A.** -18.9%

**Q.** Which Potency does the source give for OC[C@]1(O)OC[C@@H](O)[C@H](O)[C@@H]1O here?
**A.** inactive

**Q.** For CCCCC/C=C\CCC=O, which “activity change, negative = cytotoxicity” value is on record?
**A.** -3.33% [at 92.4 µM]

**Q.** For CCCC(=O)O[C@]1(C(=O)CO)CC[C@H]2[C@@H]3CCC4=CC(=O)CC[C@]4(C)[C@H]3[C@@H](O)C[C@@]21C, which “activity change, negative = cytotoxicity” value is on record?
**A.** 2.05%

**Q.** Which “activity change, negative = cytotoxicity” value does the source give for COC(=O)CCSCCC(=O)OC here?
**A.** 8.92% [at 92.4 µM]

**Q.** For CC(=O)c1ccccc1O, which “activity change, negative = cytotoxicity” value is on record?
**A.** 5.45% [at 92.4 µM]

**Q.** For CC(NC(CCc1ccccc1)C(=O)O)C(=O)N1C(=O)N(C)CC1C(=O)O (stereo not drawn), which “activity change, negative = cytotoxicity” value is on record?
**A.** 8.83%

**Q.** With NC(=O)c1ccc(N)cc1 as the compound, how does the “activity change, negative = cytotoxicity” value read?
**A.** 1.6% [at 92.4 µM]

**Q.** Which “activity change, negative = cytotoxicity” value does the source give for CC(C)OC(=O)c1ccccc1 here?
**A.** 8.47% [at 92.4 µM]

**Q.** With Nc1c2c(nc3ccccc13)CCCC2O (stereo not drawn) as the compound, how does the “activity change, negative = cytotoxicity” value read?
**A.** -6.59%

**Q.** Which “activity change, negative = cytotoxicity” value does the source give for CCCCCCCCCCCCCCCCC here?
**A.** 2.17% [at 92.4 µM]

**Q.** Which “activity change, negative = cytotoxicity” value does the source give for COC(=O)CC(C)=O here?
**A.** 11.9% [at 92.4 µM]

**Q.** For CCN1CCC[C@H]1CNC(=O)c1c(O)c(Cl)cc(Cl)c1OC, which “activity change, negative = cytotoxicity” value is on record?
**A.** -14.4%

**Q.** For O=C(O)c1ccccc1OP(=O)(O)O, which “activity change, negative = cytotoxicity” value is on record?
**A.** 0.443%

**Q.** Which “activity change, negative = cytotoxicity” value does the source give for CCOC(C)(C)C here?
**A.** 9.88% [at 92.4 µM]

**Q.** With Nc1nc2c(ncn2COC(CO)CO)c(=O)[nH]1 as the compound, how does the “activity change, negative = cytotoxicity” value read?
**A.** -11.7%

**Q.** For CCCCCCCCCCCCCC=O, which activity change, negative = cytotoxicity is on record?
**A.** 2% [at 8.39 µM]

**Q.** For c1cnc(N2CCN(Cc3ccc4c(c3)OCO4)CC2)nc1, which “activity change, negative = cytotoxicity” value is on record?
**A.** 6.17%

**Q.** For CC/C=C\CC/C=C/C(OCC)OCC, which “activity change, negative = cytotoxicity” value is on record?
**A.** -0.523% [at 92.4 µM]

**Q.** Which “activity change, negative = cytotoxicity” value does the source give for NCCc1cnc[nH]1 here?
**A.** -3.25%

**Q.** Which “activity change, negative = cytotoxicity” value does the source give for CCC(=O)OC(C)c1ccccc1 (stereo not drawn) here?
**A.** 0.768% [at 92.4 µM]

**Q.** For COc1c(N2C[C@@H]3CCCN[C@@H]3C2)c(F)cc2c(=O)c(C(=O)O)cn(C3CC3)c12, which “activity change, negative = cytotoxicity” value is on record?
**A.** 19.5%

**Q.** With O=S(O)CO as the compound, how does the “activity change, negative = cytotoxicity” value read?
**A.** -8.2% [at 92.4 µM]

**Q.** With CCCCOCCOCCOCCCC as the compound, how does the “activity change, negative = cytotoxicity” value read?
**A.** -5.45% [at 92.4 µM]

**Q.** For CCc1ccc(O)c(OC)c1, which “activity change, negative = cytotoxicity” value is on record?
**A.** -0.353% [at 92.4 µM]

**Q.** For CCCCCCCCS(=O)(=O)Cl, which “activity change, negative = cytotoxicity” value is on record?
**A.** 15.6% [at 92.4 µM]

**Q.** With CCO[Si](CCC1CCC2OC2C1)(OCC)OCC (stereo not drawn) as the compound, how does the “activity change, negative = cytotoxicity” value read?
**A.** 1.38% [at 92.4 µM]

**Q.** With NC(=O)c1ccc([N+](=O)[O-])cc1 as the compound, how does the “activity change, negative = cytotoxicity” value read?
**A.** 11.5% [at 92.4 µM]

**Q.** Which “activity change, negative = cytotoxicity” value does the source give for CS(=O)(=O)O here?
**A.** 3.28% [at 92.4 µM]

**Q.** Which “activity change, negative = cytotoxicity” value does the source give for O=Cc1cccc([N+](=O)[O-])c1 here?
**A.** 5.22% [at 92.4 µM]

**Q.** For N=c1nc(N2CCCCC2)cc(N)n1O, which “activity change, negative = cytotoxicity” value is on record?
**A.** -0.901%

Assay: qHTS assay to identify small molecule agonists of the progesterone receptor (PR) signaling pathway - cell viability counter screen (AID 1346799; calls by dose curve; also: nearly all actives have a fitted effect of over 45% in size)
Settings: PR-UAS-bla HEK293T viability, CellTiter-Glo luminescence, 16 h; series mostly up to 92.4 µM; activity change, negative = cytotoxicity: at the top concentration
How it was run: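 Using the same plates as the PR reporter screen, HEK293T PR-UAS-bla cells received compounds for 16 hr at 37C and were then lysed with CellTiter-Glo; luminescence was read 30 min later at room temperature.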

**Q.** With CN1CCC(=C2c3ccccc3CC(=O)c3sccc32)CC1 as the compound, how does the “activity change, negative = cytotoxicity” value read?
**A.** -21.4% [at 42.5 µM]

**Q.** For OC[C@]1(O)OC[C@@H](O)[C@H](O)[C@@H]1O, which “activity change, negative = cytotoxicity” value is on record?
**A.** 1.59% [at 42.5 µM]

**Q.** Which “activity change, negative = cytotoxicity” value does the source give for COC(=O)CCSCCC(=O)OC here?
**A.** -4.21%

**Q.** With CC(=O)c1ccccc1O as the compound, how does the “activity change, negative = cytotoxicity” value read?
**A.** 9.87%

**Q.** Which “activity change, negative = cytotoxicity” value does the source give for CC(NC(CCc1ccccc1)C(=O)O)C(=O)N1C(=O)N(C)CC1C(=O)O (stereo not drawn) here?
**A.** -0.834% [at 42.5 µM]

**Q.** With NC(=O)c1ccc(N)cc1 as the compound, how does the “activity change, negative = cytotoxicity” value read?
**A.** 6.32%

**Q.** With CC(C)OC(=O)c1ccccc1 as the compound, how does the “activity change, negative = cytotoxicity” value read?
**A.** 1.7%

**Q.** For Nc1c2c(nc3ccccc13)CCCC2O (stereo not drawn), which “activity change, negative = cytotoxicity” value is on record?
**A.** -1.08% [at 42.5 µM]

**Q.** Which “activity change, negative = cytotoxicity” value does the source give for CCCCCCCCCCCCCCCCC here?
**A.** -5.67%

**Q.** With COC(=O)CC(C)=O as the compound, how does the “activity change, negative = cytotoxicity” value read?
**A.** 5.64%

**Q.** With COc1ccc2c(c1)c(CC(=O)OCC(=O)O)c(C)n2C(=O)c1ccc(Cl)cc1 as the compound, how does the “activity change, negative = cytotoxicity” value read?
**A.** -7.31% [at 42.5 µM]

**Q.** With CCN1CCC[C@H]1CNC(=O)c1c(O)c(Cl)cc(Cl)c1OC as the compound, how does the “activity change, negative = cytotoxicity” value read?
**A.** 2.43% [at 42.5 µM]

**Q.** Which “activity change, negative = cytotoxicity” value does the source give for CCOC(C)(C)C here?
**A.** -7.6%

**Q.** With Nc1nc2c(ncn2COC(CO)CO)c(=O)[nH]1 as the compound, how does the “activity change, negative = cytotoxicity” value read?
**A.** -9.66% [at 42.5 µM]

**Q.** For CCCCCCCCCCCCCC=O, which activity change, negative = cytotoxicity is on record?
**A.** 5.7% [at 8.39 µM]

**Q.** Which “activity change, negative = cytotoxicity” value does the source give for c1cnc(N2CCN(Cc3ccc4c(c3)OCO4)CC2)nc1 here?
**A.** 2.92% [at 42.5 µM]

**Q.** For CC/C=C\CC/C=C/C(OCC)OCC, which “activity change, negative = cytotoxicity” value is on record?
**A.** -7.15%
